We go through 40 molecules from PubChem BioAssay (Tox21).

Results filed as inconclusive are left out. The source made the active and inactive calls. Calls come from the whole dose curve; as a rule, active = well fitted activation curve with a large enough effect in the signal ratio in the repeat runs (not every such curve was filed as active); inconclusive = weak or mixed curves, or effect the other way; inactive = no such curve, though single readings can be large or run the other way; the % refers to the signal ratio.

In this test the target is Glucocorticoid receptor (Homo sapiens) (UniProt P04150). Briefly: qHTS assay to identify small molecule agonists of the glucocorticoid receptor (GR) signaling pathway (AID 720691). Particulars: GR-bla HeLa, beta-lactamase reporter ratio, 18 h; series mostly up to 62.4 µM. The source says: U.S. Tox21 Program National Center for Advancing Translational Sciences [NCATS] NIH Chemical Genomics Center [NCGC] U.S. Environmental Protection Agency [EPA] National Institutes of Environmental Health Sciences [NIEHS] National Toxicology Program [NTP] U.S. Food and Drug Administration [FDA] Tox21 Assay Overview: The Glucocorticoid receptor (GR) is one of the members of the nuclear receptor family of ligand-dependent transcription factors. GR plays a critical role in carbohydrate, protein and lipid metabolisms and programmed cell death. CellSensor GR-bla HeLa cell line (Invitrogen) contains a beta-lactamase reporter gene under the control of the glucocorticoid response element stably integrated into HeLa cells, a cervical cancer cell line that expresses glucocorticoid receptor. The activation of the reporter gene under culture conditions can be detected by fluorescence intensity. This cell line has been used to screen the Tox21 10K compound library and to identify the compounds that activate the GR signaling.
Chain of Glucocorticoid receptor (Homo sapiens) (P04150 whole entry, looked up): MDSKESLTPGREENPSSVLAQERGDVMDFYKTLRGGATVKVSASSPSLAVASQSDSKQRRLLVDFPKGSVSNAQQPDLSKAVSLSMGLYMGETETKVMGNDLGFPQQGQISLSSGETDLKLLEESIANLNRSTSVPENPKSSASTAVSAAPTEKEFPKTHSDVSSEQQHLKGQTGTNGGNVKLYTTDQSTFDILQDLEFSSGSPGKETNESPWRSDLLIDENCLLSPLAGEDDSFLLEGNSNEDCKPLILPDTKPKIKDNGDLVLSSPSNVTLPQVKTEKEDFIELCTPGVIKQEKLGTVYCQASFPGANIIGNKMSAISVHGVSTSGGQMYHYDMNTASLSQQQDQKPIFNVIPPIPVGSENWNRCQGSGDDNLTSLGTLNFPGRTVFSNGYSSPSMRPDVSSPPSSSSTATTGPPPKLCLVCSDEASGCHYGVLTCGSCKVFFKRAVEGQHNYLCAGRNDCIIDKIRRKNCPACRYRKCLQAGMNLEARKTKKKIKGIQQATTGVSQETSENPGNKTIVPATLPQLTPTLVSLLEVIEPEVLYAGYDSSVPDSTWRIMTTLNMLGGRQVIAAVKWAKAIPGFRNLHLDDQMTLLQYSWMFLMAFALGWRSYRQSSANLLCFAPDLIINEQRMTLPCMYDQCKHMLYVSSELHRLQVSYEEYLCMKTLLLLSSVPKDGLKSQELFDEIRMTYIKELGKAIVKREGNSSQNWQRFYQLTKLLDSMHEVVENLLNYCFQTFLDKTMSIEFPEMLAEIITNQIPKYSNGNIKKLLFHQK
Tox21 Assay Protocol Summary: The GR-bla HeLa cells were dispensed at 1500 cells/6 ul/well in 1536-well black wall/clear bottom plates using a Multidrop Combi (ThermoFisher Scientific, Waltham, MA) dispenser. After the assay plates were incubated at a 37 C/5% CO2 incubator for 4 hours, 23 nL of compounds dissolved in DMSO, positive controls or DMSO only was transferred to the assay plate by a pintool station (Kalypsys, San Diego, CA). The plates were incubated at 37 C for 18 hours. After 1 uL of LiveBLAzerTM B/G FRET substrate was added using a Flying Reagent Dispenser (Aurora Discovery, San Diego, CA), the plates were incubated at room temperature for 2 hours, and fluorescence intensity was measured by an Envision plate reader (PerkinElmer, Shelton, CT).
Background: qHTS replaces the single test concentration by a dilution series.
Regarding `O=S(=O)(O)c1ccccc1`, the outcome was inactive.
In the case of `CC(C)=CCl` it was “inactive”; in that of `C=C(C)[C@H]1CC=C(C)C(=O)C1`, “inactive”.
The value for `CC(=O)CC(C)(C)O` was “inactive”; that for `CC(=O)OC1CC(C)OC(C)O1` (stereo not given) was “inactive”; that for `CC1(C)S[C@@H]2[C@H](NC(=O)COc3ccccc3)C(=O)N2[C@H]1C(=O)O` was “inactive”.
With `CCCCOC(=O)c1ccc(N)cc1`, the outcome was inactive.
The value for `CCCCCCCCCCO` was “inactive”.
Regarding `CC(C)OP(=O)(CP(=O)(OC(C)C)OC(C)C)OC(C)C`, the result was inactive.
The value for `COc1ccc(OC)cc1` was “inactive”; that for `CCCOC(=O)c1ccccc1` was “inactive”; that for `C=CCc1ccc(OC)c(OC)c1` was “inactive”.
On to `CC(C)(C#N)c1cc(Cn2cncn2)cc(C(C)(C)C#N)c1`, for which the outcome was inactive.
The value for `CCCCCCCCCCN` was “inactive”; that for `CCCCCCCCCCCC(=O)OC` was “inactive”.
In the case of `CC(C)CC(=O)CC(C)CC(C)C` (stereo not given) it was “inactive”; in that of `CN(C)c1ccc(Cc2ccc(N(C)C)cc2)cc1`, “inactive”; in that of `C=CCCCCCCCCC(=O)O`, “inactive”.
Regarding `CCc1ccccc1CC`, the result was inactive.
The value for `COc1cc(OC)c(C(=O)CCCN2CCCC2)c(OC)c1` was “inactive”; that for `CN/C(=C\[N+](=O)[O-])NCCSCc1csc(CN(C)C)n1` was “inactive”; that for `C=CC(=O)OCCC(=O)O` was “inactive”.
The value for `CCCCCCO` was “inactive”.
In the case of `O=C(O)Cn1c(=O)n(Cc2ccc(Br)cc2F)c(=O)c2ccc(Cl)cc21` it was “inactive”.
Consider `CSc1ccc(Cl)cc1`, for which the outcome was inactive.
Turning to `CC1(C)CC(N)CC(C)(CN)C1` (stereo not given), the outcome was inactive.
The value for `Cc1ccc([N+](=O)[O-])cc1S(=O)(=O)O` was “inactive”; that for `c1ccc(Oc2ccccc2)cc1` was “inactive”.
Consider `CCCCC(C=O)CC` (stereo not given), for which the outcome was inactive.
The value for `CN(C)c1ccc(O)c2c1C[C@H]1C[C@H]3[C@H](N(C)C)C(=O)C(C(N)=O)=C(O)[C@@]3(O)C(=O)C1=C2O` was “inactive”.
Consider `O=C(O)c1ccc(S(=O)(=O)N(Cl)Cl)cc1`, for which the result was inactive.
With `O=C(O)c1ccccc1C(=O)O`, the result was inactive.
Take `O=C(O)c1cc2ccccc2cc1O`: the outcome was inactive.
With `CCO[Si](CCC#N)(OCC)OCC`, the outcome was inactive.
In the case of `O=C1CCCC1` it was “inactive”.
As for `O=S(=O)(O)c1ccc(N=Nc2c(O)ccc3cc(S(=O)(=O)O)ccc23)cc1`, the outcome was inactive.
In the case of `COCCOC(=O)c1ccccc1C(=O)OCCOC` it was “inactive”.
In the case of `CC(=O)CCC=C(C)C` it was “inactive”.
In the case of `CC(C)(Oc1ccc(CCNC(=O)c2ccc(Cl)cc2)cc1)C(=O)O` it was “inactive”; in that of `C[C@]12CC[C@@H]3c4ccc(O)cc4CC[C@H]3[C@@H]1C[C@@H](O)[C@@H]2O`, “inactive”.
